Experimental data reported in PubChem BioAssay (NCI).
About 79,000 compounds went through this panel and 15% of them were active in at least one assay; those are over-represented in the sample as a whole. Rule as the data show it: active = growth inhibition above about 70%; inactive = the rest.

How the values were obtained:
[1] = NCI Yeast Anticancer Drug Screen. Data for the rad50 strain (AID 155);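 also: 0% = growth of vehicle-only cultures of the same strain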; details: S. cerevisiae rad50 strain growth inhibition; at 50.0 µM; hits give high values
Summary of the method: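 Cells are treated with compound, grown, and their growth is then scored against vehicle-only cultures of the same repair-deficient yeast strain.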

[2] = NCI Yeast Anticancer Drug Screen. Data for the mec2-1 strain (AID 157); details: S. cerevisiae mec2-1 strain, at 50.0 µM, hits give high values
Summary of the method: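 Strain: mec2-1 (DNA repair/cell cycle alteration). Compound exposure, then growth measured; inhibition expressed relative to vehicle.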

[3] = NCI Yeast Anticancer Drug Screen. Data for the sgs1 mgt1 strain (AID 161);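 also: 0% = growth of cultures given vehicle only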; details: S. cerevisiae sgs1 mgt1 strain, at 50.0 µM, hits give high values
Summary of the method: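 Test agents were incubated with a DNA-repair-mutant yeast strain. Growth was then read and compared against vehicle-treated controls.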

[4] = NCI Yeast Anticancer Drug Screen. Data for the cln2 rad14 strain (AID 165);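 also: 0% = growth equal to vehicle treated cultures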; details: S. cerevisiae cln2 rad14 strain, at 50.0 µM, hits give high values
Summary of the method: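 Compounds are applied to the cln2 rad14 yeast strain, and growth is then compared with that of vehicle-treated cultures to give inhibition.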

[5] = NCI Yeast Anticancer Drug Screen. Data for the bub3 strain (AID 167); details: S. cerevisiae bub3 mutant strain, at 50.0 µM, hits give high values
Summary of the method: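 Part of a panel of yeast mutants defective in DNA damage repair or cell cycle regulation. Each strain is grown with compound, and inhibition is calculated relative to solvent-treated cultures.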

[6] = NCI Yeast Anticancer Drug Screen. Data for the mlh1 rad18 strain (AID 175); details: S. cerevisiae mlh1 rad18 strain growth inhibition; at 50.0 µM; hits give high values
Summary of the method: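 Read-out is yeast growth inhibition, calculated against vehicle-only controls. The compound was applied to a strain engineered with DNA damage repair alterations.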

Measured: growth inhibition

COc1ccc(C)cc1NC(=O)/C=C/c1ccccc1
inactive: [1] 1.6% | [2] -6.6% | [3] -6.5% | [4] 16.2% | [5] 30.8% | [6] -7.65%

COC(=O)Cc1oc(=O)n(-c2ccccc2)c(=O)c1C(=O)OC
inactive: [1] 6.75% | [2] -3.05% | [3] 2.05% | [4] -10.5% | [5] 10.1% | [6] -3.6%

O=S(=O)(O)c1ccccc1O
inactive: [1] -0.1% | [2] -3.35% | [3] -2.75% | [4] -44.4% | [5] -19.9% | [6] 1.95%

COc1ccc(-c2c(C#N)c(O)n(NS(=O)(=O)c3ccc(C)cc3)c(=O)c2C#N)cc1
inactive: [1] 12.1% | [2] 37% | [3] 33% | [4] 20.8% | [5] 28.5% | [6] 37.5%

Oc1cc(CN2CCOCC2)c(O)c(CN2CCOCC2)c1CN1CCOCC1
inactive: [1] 5.25% | [2] 7.45% | [3] 10.3% | [4] 27.4% | [5] -1.05% | [6] -3.3%

O=C(NC(=S)Nc1ccc([N+](=O)[O-])cc1Cl)c1ccccc1F
inactive: [1] 14.2% | [2] 6.1% | [3] 20.1% | [4] 21.9% | [5] 24.1% | [6] 20.1%

O=C1CC2C=CC(O)C(C1)C2 (stereo unspecified)
inactive: [1] -20.3% | [2] 1.65% | [3] -30.6% | [4] 21.1% | [5] -58.2% | [6] -109%

Cc1cccc2c1CCC21OC(=O)c2c1cc(F)c1ccccc21 (stereo unspecified)
inactive: [1] -13.3% | [2] -15.4% | [3] -8.5% | [4] 2.55% | [5] 14.5% | [6] 4.35%

CC(=O)n1cc2cc([N+](=O)[O-])ccc2n1
inactive: [1] -13.4% | [2] -13.6% | [3] -1.15% | [4] -91.8% | [5] -1% | [6] -17.1%

O=[N+]([O-])c1ccc(N/N=C/c2ccccc2O)c([N+](=O)[O-])c1
inactive: [1] 5.05% | [2] 20.5% | [3] 4.8% | [4] -6.8% | [5] 1.05% | [6] 4.2%

CCOC(=O)c1ccc(NC(=O)CNC2CCCCC2)cc1
inactive: [1] -0.05% | [2] -8.7% | [3] -3.2% | [4] -40.8% | [5] 4.55% | [6] -26.1%

CC1=N/C(=C\c2ccc([N+](=O)[O-])cc2)C(=O)O1
inactive: [1] 19.9% | [2] 9.05% | [3] 2.45% | [4] 4.6% | [5] 13.2% | [6] 42.8%

Cc1cccc(N=Cc2ccc(N(CCC#N)S(=O)(=O)c3ccccc3)cc2C)c1
inactive: [1] -34.5% | [2] -16.6% | [3] -54.9% | [4] -8.35% | [5] -10.9% | [6] -9.2%

O=[N+]([O-])C(Cl)C(Cl)C(Cl)=C(Cl)Cl (stereo unspecified)
inactive: [1] 23.9% | [2] 17.1% | [3] 51% | [4] 35.8% | [5] 60.8% | [6] 52.2%

O=C(O)CCc1nc2ccccc2c(=O)n1Cc1ccccc1
inactive: [1] 11.1% | [2] 10.1% | [3] -7.3% | [4] -6.1% | [5] 2.8% | [6] 10.4%

O=C1CC(C2OCOC3COCOC32)CC(=O)N1 (stereo unspecified)
inactive: [1] 4.15% | [2] -5.1% | [3] -7.15% | [4] 2.3% | [5] -12.8% | [6] -1.65%

COc1ccccc1C(=O)N/N=C/c1ccc(O)cc1
inactive: [1] 0% | [2] 22.6% | [3] 15.3% | [4] -2.7% | [5] 16.6% | [6] 19.9%

S=C1NCCOc2ccccc21
inactive: [1] -8.65% | [2] -13.1% | [3] -2.5% | [4] -8.05% | [5] -10.9% | [6] -4.55%

COC(CNCCO)c1ccccc1 (stereo unspecified)
inactive: [1] 3.1% | [2] -17.6% | [3] -0.45% | [4] -89.2% | [5] -6.15% | [6] -5.45%

O=[N+]([O-])C1(CO)COC2(OC1)c1ccccc1-c1ccccc12
inactive: [1] 0.5% | [2] -7.2% | [3] -21.6% | [4] 11.8% | [5] -26.8% | [6] -0.25%

CC(C)C(=O)CC1(O)C(=O)Nc2ccc([N+](=O)[O-])cc21 (stereo unspecified)
inactive: [1] -9.95% | [2] -0.2% | [3] -7.75% | [4] -34.9% | [5] 4.15% | [6] 2.5%

CCOC(=O)CN=C1NNS(=O)(=O)c2ccccc21
inactive: [1] 3.55% | [2] -17.4% | [3] -10.2% | [4] 28.4% | [5] -23.1% | [6] 6.35%

CC(=O)CC(=O)NCc1ccncc1
inactive: [1] -5.85% | [2] 8.1% | [3] 12.1% | [4] -44.3% | [5] 26.9% | [6] -1.9%

CN(C)c1ccc(C(Cc2ccccc2)C2NC(=S)NC2=O)cc1 (stereo unspecified)
inactive: [1] -6% | [2] -34.5% | [3] 11.2% | [4] 11.3% | [5] 7.7% | [6] -40.5%

Cc1nc(N)sc1C(=O)/C=C/c1ccc([N+](=O)[O-])cc1
inactive: [1] 16.2% | [2] -2.6% | [3] -15.7% | [4] 20.8% | [5] 15.1% | [6] 9.45%

O=C(OC1CCCC1OC(=O)c1ccccc1)c1ccccc1 (stereo unspecified)
inactive: [1] -11.5% | [2] 9.6% | [3] 1.6% | [4] -5.3% | [5] 12.2% | [6] 22.4%

CC(=N\N=C\c1ccccn1)/C(C)=N/N=C(C)/C(C)=N/N=C(C)/C(C)=N/N=C/c1ccccn1
inactive: [1] 31.7% | [2] 22.2% | [3] 21.4% | [4] 14.2% | [5] 15.2% | [6] -34%

O=c1c2cc([N+](=O)[O-])ccc2c2ccc([N+](=O)[O-])cc2c(=O)n1-c1ccc2c(c1)Cc1ccccc1-2
inactive: [1] 21.5% | [2] -21% | [3] -19.2% | [4] -21.4% | [5] -8.35% | [6] -5%

CC(=O)NC(CSCN(C)c1nc(N(C)C)nc(N(C)C)n1)C(=O)O (stereo unspecified)
inactive: [1] 7.5% | [2] -3.45% | [3] 2.95% | [4] 5.6% | [5] 8.2% | [6] 13.8%

O=S(=O)(O)C(O)C(c1ccccc1)c1ccccc1 (stereo unspecified)
inactive: [1] -16.1% | [2] -15.8% | [3] -15.6% | [4] -15.8% | [5] -7.2% | [6] -31.9%

c1ccc(C2=NC3CCCCC3S2)cc1 (stereo unspecified)
inactive: [1] 2.95% | [2] -10.6% | [3] 3.7% | [4] -32.3% | [5] -5.55% | [6] -2.75%

CCCCCCCCCCCCNC(=S)N/N=C/c1ccc(OC)cc1
inactive: [1] -19.1% | [2] -10.5% | [3] -16.8% | [4] 13.3% | [5] -8.4% | [6] -28.2%

COc1ccc(N)nn1
inactive: [1] 1.6% | [2] -6.9% | [3] -9.15% | [4] 7.5% | [5] 4.75% | [6] -10.2%

CN1C(=O)N(C)C(N2CCCC2)c2c1nc1ccccn1c2=O (stereo unspecified)
inactive: [1] -11.7% | [2] -30.8% | [3] -41.8% | [4] 5.15% | [5] -5% | [6] -29.4%

CC(C)C(CC(=O)O)C(=O)O (stereo unspecified)
inactive: [1] 3.8% | [2] -1.35% | [3] 10.2% | [4] -8% | [5] 3.95% | [6] 4.65%

Clc1ccc(CSCSCc2ccc(Cl)cc2)cc1
inactive: [1] 5.95% | [2] -15.3% | [3] 10.8% | [4] -40.9% | [5] 19.6% | [6] 4.3%

COC(=O)c1c(C)cc(OC)c(C/C=C(\C)CCCc2coc(C=C(C)C)c2)c1OC
inactive: [1] 21% | [2] 6.55% | [3] 19% | [4] 11.9% | [5] 12.4% | [6] 25%

COc1cc2c(cc1OC)C1(CCBr)C3CC4C(=CCOC5CC(=O)N2C1C54)CN3C(=O)Cc1ccccc1 (stereo unspecified)
inactive: [1] 27.8% | [2] -11.9% | [3] -3.45% | [4] 7.4% | [5] 4.75% | [6] 3.7%

NNC(=O)/C(=C/c1ccc(Cl)cc1Cl)NC(=O)c1ccccc1
inactive: [1] 45% | [2] 35.3% | [3] 39.3% | [4] 60.4% | [5] 66.8% | [6] 54.5%

Cc1cc(=S)cc(C)[nH]1
inactive: [1] 17.1% | [2] 5.5% | [3] 11.3% | [4] 2.1% | [5] 0.45% | [6] 33.4%

CC1CC(NC(=O)/C=C/C(=O)O)CC(C)(C)C1 (stereo unspecified)
inactive: [1] -2.85% | [2] 1.05% | [3] 9% | [4] -2.95% | [5] 33.9% | [6] -0.2%
